For 39 compounds, outcome and AC50 results are on record in PubChem BioAssay (EPA / NIEHS).

Molecules are shown by their SMILES. Where “and” joins values, the source holds several entries; their conditions need not be identical. Equal values may be shown once. Where a structure was tested more than once in an assay, its records may differ in their call. Calls of active or inactive are those of the source. The calls were made as follows: active = hit-call score of the fitted dose curve at least 0.9, where 1 is the maximum; inactive = score below 0.9.

This assay in a line: APR_HepG2_StressKinase_24hr: Apredica 24-hour HepG2 Assay for Stress Kinase (AID 2282922). To be noted: HepG2 stress kinase (phospho-c-Jun) imaging, actives raise or lower the signal. The protocol:
APR_HepG2_24hr is a cell-based, multiplexed-readout assay that uses HepG2, a human liver cell line, with measurements taken at 24 hours after chemical dosing in a 384-well plate.APR_HepG2_StressKinase_24hr is one of 10 assay component(s) measured or calculated from the APR_HepG2_24hr assay. It is designed to make measurements of enzyme activity, a form of enzyme reporter, as detected with fluorescence intensity signals by HCS Fluorescent Imaging technology.Data from the assay component APR_HepG2_StressKinase_24hr was analyzed into 1 assay endpoint. This assay endpoint, APR_HepG2_StressKinase_24hr, was analyzed with bidirectional fitting relative to DMSO as the negative control and baseline of activity. Using a type of enzyme reporter, measures of protein for gain or loss-of-signal activity can be used to understand the signaling at the pathway-level as they relate to the gene . Furthermore, this assay endpoint can be referred to as a primary readout, because this assay has produced multiple assay endpoints where this one serves a signaling function. To generalize the intended target to other relatable targets, this assay endpoint is annotated to the cell cycle intended target family, where the subfamily is stress response.
Cells were treated with dimethyl sulfoxide (DMSO) as a solvent control at a final concentration of 0.5% v/v or with compounds in DMSO with a resulting final DMSO concentration of 0.5% v/v. Compound treatment was done at concentrations of 0.39, 0.78, 1.56, 3.12, 6.24, 12.5, 25, 50, 100, and 200 uM in duplicate on each plate. Cells were treated with compounds for 1, 24, or 72 hr. Carbonyl […] m-chloro-phenylhydrazone (CCCP) and taxol were used as positive controls for mitochondrial function and cytoskeletal stability, respectively; DMSO served as the negative control for this experiment. Cells were fixed by the direct addition of 50 uL formaldehyde in Hank's Balanced Salt Solution (HBSS) to a final concentration of 3.7%. After incubation in the fixation medium for 30 min at room temperature (293-298 K), cells were rinsed twice with HBSS and treated with cell permeabilization buffer (16 uL of 0.5% Triton X-100) for 10 min at room temperature (293-298 K) before labeling. For mitochondrial membrane potential and mitochondrial measurements, pre-fixed cells were incubated with 50 uL of MitoTracker Red CMXRos (Invitrogen) at a concentration of 250 nM for 30 min before fixation. In the remaining cases, post-fixed cells were labeled by incubation with a multiplexed mixture of primary antibodies in HBSS for 60 min at room temperature (293-298 K) to detect immunoreactivity of c-Jun (1:500), phospho-histone H3 (1:100), phospho-histone H2A.x (1:200), p53 (1:400), alpha-tubulin (1:200) and Hoechst 33342 (2 ug/mL). Cells were labeled for multiplexed imaging on two separate plates: a) Hoechst 33342, MitoTracker Red, phospho-histone H3, and alpha-tubulin, and b) Hoechst 33342, phospho-histone H2A.x, and c-Jun. A final rinse with HBSS (50 uL) was performed before analysis. The primary and secondary antibodies for the proteins were phospho-histone H3 (rabbit anti-phospho-histone H3 and FITC-donkey anti-rabbit IgG), phospho-histone H2A.x (mouse anti-phospho-histone H2A.x and FITC-donkey anti-mouse IgG), c-Jun (rabbit anti-phospho-c-Jun and Cy3-donkey anti-rabbit IgG), p53 (sheep anti-p53 and Cy5-donkey anti-sheep IgG), alpha-tubulin (mouse anti-alpha-tubulin and Cy5-donkey anti-mouse IgG). These antibodies are available as the CellCiphr HepG2 assay kit (Millipore).Digital images of each well were captured using a Cellomics ArrayScan VTI (Thermo Scientific Cellomics) (0.8 NA objective, 0.63x optical coupler, and XF-93 filter set) at 20x magnification. The images were acquired using the autofocus feature of the ArrayScan instrument, which entails the following steps. First, the camera focuses on channel 1 (Hoechst 33342), where nuclei are identified. Second, a Z offset of 1 um is used for capturing mitochondria (MitoTracker Red). […]
In the case of `CCN(Cc1c(F)cccc1Cl)c1c([N+](=O)[O-])cc(C(F)(F)F)cc1[N+](=O)[O-]`, the call was inactive.
For the compound `CCC(C)OC(=O)N1CCCCC1CCO` (stereo not given), the compound was classed as inactive.
For the compound `CCOC(=O)C(C)Oc1ccc(Oc2nc3ccc(Cl)cc3o2)cc1` (stereo not given), the result was inactive.
For `COc1c(Cl)ccc(Cl)c1C(=O)O`, the result was inactive.
The same measure, in the same setting: in the case of `CC(C)CCCCCCc1ccc(O)cc1` it was “inactive”.
Take `COC(=O)c1ccc(I)cc1S(=O)(=O)NC(=O)Nc1nc(C)nc(OC)n1`: the outcome was inactive.
The AC50 is the concentration giving half of the maximal activity seen. Consider `S=C(S)NCCNC(=S)S.[Mn+2].[S-]C([S-])=NCCN=C([S-])[S-].[Zn+2]`, for which the AC50 is 40.9 µM (active) and 82.9 µM (active); the outcome was inactive.
`CCC(O)=C1C(=O)CC(C(=O)O)CC1=O` (stereo not given): the compound was called inactive.
In the case of `CC(=O)[C@H]1CC[C@H]2[C@@H]3CCC4=CC(=O)CC[C@]4(C)[C@H]3CC[C@]12C`, the outcome was inactive.
Turning to `CC1(C)C(C=C(Cl)Cl)C1C(=O)OCc1cccc(Oc2ccccc2)c1` (stereo not given), the compound was classed as inactive.
`N#CSCSc1nc2ccccc2s1`: the outcome was inactive.
For `CCOC(=O)c1ccc(O)cc1`, the result was inactive.
On to `Oc1ccc(C(c2ccc(O)cc2)C(Cl)(Cl)Cl)cc1`, for which the outcome was inactive.
In the case of `CCN(CC)C(=O)c1cccc(C)c1`, the result was inactive.
Still for that read-out and setting: in the case of `O=C(c1ccc(O)cc1O)c1ccc(O)cc1O` it was “inactive”; in that of `C=CCOC(Cn1ccnc1)c1ccc(Cl)cc1Cl` (stereo not given), “inactive”.
On to `COC(=O)c1ccccc1C(=O)O`, for which the result was inactive.
The same measure, in the same setting: in the case of `CCOC(=O)NCCOc1ccc(Oc2ccccc2)cc1` it was “inactive”.
As to `COC(=O)c1ccc(CNS(C)(=O)=O)cc1S(=O)(=O)NC(=O)Nc1nc(OC)cc(OC)n1`, the compound was called inactive.
Turning to `COC(=O)CSc1cc(N=c2sc(=O)n3n2CCCC3)c(F)cc1Cl`, the compound was classed as inactive.
Same read-out and setting: the value for `CCNc1nc(N)nc(Cl)n1` was “inactive”.
Consider `CC(=O)S[C@@H]1CC2=CC(=O)CC[C@]2(C)[C@H]2CC[C@@]3(C)[C@@H](CC[C@@]34CCC(=O)O4)[C@H]12`, for which the AC50 was 48.6 µM (active).
Regarding `S=C([S-])NCCNC(=S)[S-].[Mn+2]`, the call was inactive.
Still for that read-out and setting: in the case of `CCOC(=O)COc1cc(-n2ncc(C(F)(F)F)c(C)c2=O)c(F)cc1Cl` it was “inactive”.
Regarding `O=C(Nc1ccc([N+](=O)[O-])cc1Cl)c1cc(Cl)ccc1O`, the compound was classed as inactive.
Same read-out and setting: in the case of `CCCCC(CC)COC(=O)c1ccccc1C(=O)O` (stereo not given) it was “inactive”; in that of `CCSC(=O)N(CC(C)C)CC(C)C`, “inactive”.
Take `C[C@]12C[C@H](O)[C@H]3[C@@H](CCC4=CC(=O)CC[C@@]43C)[C@@H]1CC[C@@H]2C(=O)CO`: the outcome was inactive.
For the compound `OB(O)O`, the compound was classed as inactive.
On the same count and under the same terms, the value for `COc1nc(C)nc(NC(=O)NS(=O)(=O)c2ccccc2OCCCl)n1` was “inactive”; that for `CCCCOC(=O)C(C)Oc1ccc(Oc2ccc(C(F)(F)F)cn2)cc1` (stereo not given) was “inactive”.
In the case of `CCCCC(CC)CN1C(=O)C2C3C=CC(C3)C2C1=O` (stereo not given), the outcome was inactive.
Take `C[C@]12CC[C@@H]3c4ccc(O)cc4C[C@@H](CCCCCCCCCS(=O)CCCC(F)(F)C(F)(F)F)[C@H]3[C@@H]1CC[C@@H]2O` (stereo not given in full): the outcome was inactive.
In the case of `O=C(c1ccccc1)C1CCCCC1`, the result was inactive.
The same measure, in the same setting: the value for `CCCN(CCC)c1c([N+](=O)[O-])cc(C(F)(F)F)c(N)c1[N+](=O)[O-]` was “inactive”; that for `C#C[C@]1(O)CC[C@H]2[C@@H]3CCC4=CC(=O)CC[C@@H]4[C@H]3CC[C@@]21CC` was “inactive”; that for `CC(C)(C)[C@@H](O)[C@@H](Cc1ccc(Cl)cc1)n1cncn1` was “inactive”.
Regarding `N[C@@H](Cc1cc(I)c(Oc2ccc(O)c(I)c2)c(I)c1)C(=O)O`, the result was inactive.
In the case of `CN(C)C(=O)Nc1ccc(Cl)c(Cl)c1`, the result was inactive.
